The entries come from a sample that favours hits as a whole.
SARS PLpro yeast = qHTS of Yeast-based Assay for SARS-CoV PLP. S. cerevisiae expressing SARS-CoV PLpro, growth rescue. Potency, µM (titrated, usually from 32.9 µM), hits mostly activators. 0.19% of 330,000 active. AID 485353, 2010; calls by dose curve; note: nearly all actives have a fitted effect of over 55% in size
AMA1 RON2 block = qHTS for Inhibitors of AMA1-RON; Towards Development of Antimalarial Drug Lead: Primary Screen; Plasmodium falciparum AMA1 (3D7) - RON2 peptide interaction; AlphaScreen AMA1-biotinylated RON2 peptide binding; Potency, µM (top dose mostly 58.2 µM), hits mostly inhibitors; 0.2% of 360,000 active; note: nearly all actives have a fitted effect of over 45% in size
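AMA1 (3D7) with his tag at 25 nM final met compounds first, then biotinylated RON2 peptide at 25 nM; detection used donor plus acceptor beads, 10 µg/mL apiece, read by AlphaScreen after 30 min at room temperature.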
Cycloheximide cs = Cycloheximide Counterscreen for Small Molecule Inhibitors of Shiga Toxin; cell reporter, cycloheximide protein synthesis inhibition counterscreen; max response, %; 12% of 300,000 active; AID 2314, 2010; in the data active = max response mostly above about 13%, no sharp cut-off; inactive = mostly below about 14%; note: read at 38.3 µM for the half of the compounds with a filed dose
AmpC inh detg = qHTS Inhibitors of AmpC Beta-Lactamase (assay with detergent). P00811. AmpC hydrolysis of nitrocefin, absorbance 480 nm, 0.01% Triton. Potency, µM (highest dose often 114 µM), usual class: inhibitors. 0.041% of 370,000 active. AID 485294, 2010; note: nearly all actives have a fitted effect of over 25% in size
Target sequence (P00811 whole entry, looked up): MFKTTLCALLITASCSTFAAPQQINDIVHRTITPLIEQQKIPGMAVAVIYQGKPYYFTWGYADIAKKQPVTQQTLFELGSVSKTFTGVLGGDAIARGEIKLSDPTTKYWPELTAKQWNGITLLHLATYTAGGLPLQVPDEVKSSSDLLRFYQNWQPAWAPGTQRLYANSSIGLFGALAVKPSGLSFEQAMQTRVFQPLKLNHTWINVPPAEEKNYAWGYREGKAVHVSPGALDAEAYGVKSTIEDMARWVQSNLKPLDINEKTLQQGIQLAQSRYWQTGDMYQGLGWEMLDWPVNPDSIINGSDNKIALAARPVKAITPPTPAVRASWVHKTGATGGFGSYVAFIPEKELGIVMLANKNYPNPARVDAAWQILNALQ
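20 mM phosphate pH 7.0 + 0.01% (detergent screen) or 0.0001% Triton X-100; 5.3 nM AmpC reagent; cpd preinc 15 min RT; nitrocefin (800 uM stock) to start; A480 q20 s × 4 min; Activity was normalised to no-enzyme and no-compound control wells.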
AmpC no deterg = qHTS Inhibitors of AmpC Beta-Lactamase (assay without detergent) | P00811 | AmpC nitrocefin hydrolysis, absorbance 480 nm, 0.0001% Triton | Potency, µM (titrated, usually from 57.1 µM), hits mostly inhibitors | 0.52% of 330,000 active; note: nearly all actives have a fitted effect of over 20% in size
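AmpC (5.3 nM in the dispensed reagent) in 20 mM phosphate pH 7.0 with 0.01% (detergent screen) or 0.0001% Triton X-100 was preincubated with compounds for 15 min at room temperature. Nitrocefin was then added from an 800 uM solution, and hydrolysis was followed at 480 nm.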
Shiga toxin inh = A qHTS for Small Molecule Inhibitors of Shiga Toxin | Vero cells, Shiga toxin protein synthesis inhibition reporter | inhibition, % at 38.7 µM | 9.2% of 290,000 active | AID 2315, 2010; in the data active = inhibition mostly above about 28%, no sharp cut-off; inactive = mostly below about 43%
A number is an active result; - = inactive; ? = inconclusive; . = no result shown; [ ] = dose if it differs, or a comment. Unless noted, calls come from the whole dose curve; as a rule, active = well fitted curve in the direction sought with a large enough effect; inconclusive = small, poorly fitted or top-dose-only effect, or another doubt; inactive = no such curve, though single readings can be large; an effect the other way counts as inactive or inconclusive.

SMILES | SARS PLpro yeast | AMA1 RON2 block | Cycloheximide cs | AmpC inh detg | AmpC no deterg | Shiga toxin inh
COc1ccc(C(=O)c2sc(NC(C)C)nc2N)cc1OC | - | - | - | - | - | -
Cn1cccc1CC(=O)N/N=C\c1c2ccccc2cc2ccccc12 | - | - | - | - | - | -
CC(=O)c1cccc(NC(=O)c2ccc(Br)o2)c1 | - | - | 24 | - | - | 63
O=C(CSc1ccc2ccccc2n1)N/N=C/c1ccc(O)cc1 | - | - | 11 | ? | - | -
CCOC(=O)Cc1csc(NC(=O)c2ccncc2)n1 | - | - | - | - | - | -
CC1CCCN(c2nc(N(C)c3ccccc3)nc(N)c2[N+](=O)[O-])C1 (centres undefined) | - | - | 20 | - | - | -
Cc1cc(C)c2[nH]c(C(=O)Nc3ccc4c(c3)OCO4)cc2c1 | - | - | 15.6 | - | - | -
COc1ccc(-n2c(C)c(C(C)=O)c3cc(O)ccc32)cc1 | - | . | - | - | - | -
O=C(Nc1ccc(F)cc1)c1cc2ccccc2o1 | - | - | 46.3 | ? | - | 57.7
O=C(CC(=O)Nc1ccccc1)Nc1ccccc1 | . | - | . | . | . | .
O=C(CNC(=O)c1ccccn1)N=Nc1c(O)[nH]c2ccccc12 | - | - | - | - | - | 47
c1ccc2[nH]c(N3CCOCC3)nc2c1 | - | - | - | - | - | -
O=C(c1cn(-c2ccccc2)nc1-c1cccc([N+](=O)[O-])c1)N1CCCCC1 | - | - | - | - | - | -
CCOc1ccccc1-c1n[nH]c(=S)o1 | - | - | - | - | - | -
Cc1cc[n+](-c2[nH]c(=O)sc2/C=N/N=C(\[O-])c2ccncc2)cc1 | - | - | - | - | - | -
Cc1ccc(NC(=O)c2ccco2)nc1 | . | - | . | . | . | .
O=C(Nc1ccon1)c1cc2c(s1)CCCC2 | - | - | 35.1 | - | - | 63.7
Cc1ccc(C(=O)Cn2nnc3ccccc32)cc1[N+](=O)[O-] | - | - | 27.8 | - | - | 93.5
O=S(=O)(NCc1csc(-c2ccccc2)n1)c1ccc(Cl)s1 | - | - | - | - | - | -
Cc1ccnc(NC(=O)CNC(=O)c2ccc(C)s2)c1 | - | - | . | ? | - | .
COc1ccc(NC(=O)c2cc(S(=O)(=O)N3CCCCCC3)cn2C)c(OC)c1 | . | . | . | - | . | .
CCN(C(=O)c1cc2c(=O)n3ccccc3nc2n1C)C1CCCCC1 | - | - | 37 | - | - | 61
CCN(CC)C(=O)c1[nH]cnc1C(=O)NCC(=O)OCc1ccccc1 | - | - | - | - | - | -
Oc1ccc(Nc2nc3ccccc3nc2Nc2ccc(O)cc2)cc1 | - | - | 14 | - | - | -
COc1ccc(/C=N/NC(=O)c2ccoc2C)cc1O | - | - | 58 | - | - | 57
SMILES | SARS PLpro yeast | AMA1 RON2 block | Cycloheximide cs | AmpC inh detg | AmpC no deterg | Shiga toxin inh
O=C(Nc1ccc(CN2CCOCC2)cc1)c1ccc2ccccc2c1 | - | - | 59 | - | - | 46
Cc1cc(C)c(NC(=O)NC(=O)c2cccc(F)c2)c(C)n1 | - | - | 14.6 | - | - | -
NS(=O)(=O)c1ccc(Nc2nc(-c3ccc(O)cc3)cs2)cc1 | - | - | - | - | - | -
Cc1cccc(NC(=O)c2oc3ccccc3c2NC(=O)c2cc(=O)c3ccccc3o2)c1 | . | . | . | - | . | .
Cc1[nH]c2ccccc2c1C(=O)CSc1nc2ncc(Cl)cc2[nH]1 | - | - | - | - | - | -
Cc1cccc(N2C(=O)C3CC3C2=O)c1 (centres undefined) | - | - | - | ? | - | -
CCOC(=O)Cc1c(C)c2ccc(N(CC)CC)cc2oc1=O | - | - | 19 | - | - | 100
COc1cc(NC(=O)c2sc3ncn(CC(=O)N4CCCC(C)C4)c(=O)c3c2C)cc(OC)c1OC (centres undefined) | - | - | - | - | - | -
COC(=O)c1ccc(NC(=O)c2ccc(OC(C)=O)c(OC)c2)cc1 | - | - | 33.4 | - | -[2.29 µM] | 47.7
O=C(COC(=O)c1ccccc1Cc1ccccc1)Nc1ccc(SC(F)F)cc1 | - | - | 54 | - | - | 129
C/C(=N\Nc1nc2ccccc2s1)c1ccc(Br)s1 | - | - | 18.5 | - | - | 41.4
NC(=O)c1ccsc1NC(=O)Cc1ccc([N+](=O)[O-])cc1 | - | - | 31 | - | - | -
CCC1CCc2nc3sc(C(=O)Nc4cccc(F)c4)c(N)c3cc2C1 (centres undefined) | . | . | . | - | . | .
O=C(N/N=C/c1ccncc1)c1ccc2c(c1)OCO2 | - | - | 24 | - | - | 76
CC(/C=C/c1ccccc1)=N\NC(=O)CNC(=O)c1ccccc1Cl | - | - | 10.1 | - | - | -
COc1ccc(-c2oc3cc(O)c(OC)c(O)c3c(=O)c2OC)cc1 | - | - | 16 | - | - | -
Cc1ccccc1OCc1nnc(SCC(=O)NCc2ccccc2)n1C | - | - | - | - | - | -
Cc1ccc(C(=O)/C=C/c2ccc(F)cc2)o1 | - | - | 60 | - | - | 76
COc1ccc(NC(=O)CCSc2nc(C)cs2)cc1 | - | - | 31.7 | - | - | 130.9
COc1ccccc1/C=C\C=N\NC(=O)c1ccco1 | - | - | 39 | ? | - | 153
Cc1ccccc1-n1c(=O)cc(N2CCc3ccccc3C2)[nH]c1=O | - | - | - | - | - | -
COc1cccc(C(=O)CSc2nnc(-c3cccs3)o2)c1 | - | - | - | - | - | -
CCOC(=O)C1CCN(C(=O)/C=C/c2ccc(OC)cc2)CC1 | - | - | 42 | - | - | 71
COc1ccc(NC(=O)Nc2cccnc2)c(OC)c1 | - | - | - | ? | -[2.29 µM] | -
Cc1nc(C)c(-c2csc(Nc3ncccc3C)n2)s1 | - | - | 43 | - | - | 56
SMILES | SARS PLpro yeast | AMA1 RON2 block | Cycloheximide cs | AmpC inh detg | AmpC no deterg | Shiga toxin inh
Cc1ccc(NC(=O)N2CCN(C)CC2)cc1NC(=O)N1CCN(C)CC1 | - | - | 12 | - | - | -
Cc1ccc(S(=O)(=O)N2CCC(C(=O)N3CCC[C@H]3C(=O)NCc3ccccc3)CC2)cc1 | - | - | - | - | - | -
Cc1ccnc(-n2c(-c3ccccc3)nc3ccccc3c2=O)c1 | - | - | - | - | - | -
Cn1c(C(=O)O)c(CC(=O)Nc2ccc3c(c2)OCCO3)c2ccccc21 | - | - | 63.5 | - | - | 147.3
CCOC(=O)C1CCCN(C(=O)c2ccc3nc(-c4cccc(OC)c4)oc3c2)C1 (centres undefined) | - | - | 32 | - | - | 72
O=C(CSCC(=O)N1CCN(c2ccccc2)CC1)Nc1nc(-c2ccc(Cl)s2)cs1 | - | - | - | - | - | -
Cc1oc(-c2cccc(C(F)(F)F)c2)nc1CN1CCOCC1 | - | - | 26.2 | - | - | 54.1
C/C(N)=C(/C#N)C(=O)COC(=O)c1ccc(OCC2CCCO2)cc1 (centres undefined) | - | - | 22 | - | - | 50
CC1CCCCN1C(=O)CSc1nnc(-c2cccc(Cl)c2)o1 (centres undefined) | . | . | . | - | . | .
CCOc1ccc(NS(=O)(=O)c2cc(NC(=O)c3cccc(C)c3)ccc2Cl)cc1 | - | - | - | - | - | -

Bioassay records (PubChem)
